Measured values published in PubChem BioAssay (NCI).
Compounds without any hit were thinned out: in the full panel of roughly 83,000, 20% have a hit.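 Compound tested at a single concentration for 48 hours in 96-well plates; a percent growth value below 10 was scored as active.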 Unmarked numbers belong to inactive results. The source made the active and inactive calls.

system: NCI-H322M lung; experiment: NCI-60 one-dose screen, 48 h (100 = growth as untreated, 0 = no growth, -100 = all killed); details: 10 µM unless noted

SMILES | growth
C=C1CCC2C3(C)COC(c4cc(F)cc(F)c4)OC3CCC2(C)C1CC(O)C1=CCOC1=O (stereo not drawn) | 95%
CC(=O)Nc1ccc(C(=O)NC(=S)Nc2ccc(S(N)(=O)=O)cc2)cc1 | 92.4%
COc1cc(C2CC(c3cc(OC)c(OC)c(OC)c3)=Nc3c(N)nc(N)nc3N2)ccc1Oc1nc(NCCO)nc(N2CCOCC2)n1 (stereo not drawn) | 86.2%
CC1=C(C(=O)c2ccccc2)C(c2cccc(Cl)c2Cl)n2c(nc3ccccc32)N1 (stereo not drawn) | 72%
CN1CCc2c(sc3ncnc(N/N=C/c4ccc(Cl)cc4Cl)c23)C1 | 29.2%
O=C(COc1ccc(NC(=O)Nc2ccc(Cl)c(Cl)c2)cc1)N=Nc1c(O)[nH]c2ccc(Br)cc12 | -15.4% (active)
Cn1cc(NC(=O)c2cc(NC(=O)c3ccc(C#Cc4ccccc4)cc3)cn2C)cc1C(=O)NCCCN1CCOCC1 | 81%
COCOc1cc2oc(C(=O)N[C@@H](Cc3ccccc3)C(O)C(=O)NCc3ccccc3)c(C)c(=O)c2cc1OCOC (stereo partly drawn) | 97.7%
Cc1ccc(C(=O)CSc2nc3ccc(C)cc3c(=O)n2-c2ccc(F)cc2)cc1 | 60%
CC(C)c1ccc2c(N)c(C(=O)Nc3ccc(C(F)(F)F)cn3)sc2n1 | 86.3%
CN(C)CCn1c2ccccc2c2nc3ccc([N+](=O)[O-])cc3nc21 | 11.3%
COc1cc2c(c(OC)c1OC)C(=O)CC(c1cccc(NC(=O)c3cc(NC(=O)[C@H](CO)NC(=O)OC(C)(C)C)ccc3Cl)c1)O2 (stereo partly drawn) | 42.5%
Cc1cccc(NC(=O)[C@]23CCC(C)(C)CC2C2=CCC4[C@@]5(C)C[C@@H](O)[C@H](O)[C@@](C)(CO)C5CC[C@@]4(C)[C@]2(C)CC3)c1 (stereo partly drawn) | 51.6%
CC(=O)Nc1ccc(-n2cnc3ccc(-c4ccc(O)cc4)cc32)cc1 | 44%
NC(=S)Nc1cccc(NC(N)=S)c1 | 88.3%
O=C(/C=C/c1ccc(O)c(O)c1)NC1CCOC1O (stereo not drawn) | 105%
CCN1C(=O)/C(=N\N=C(/C)c2ccc3c(c2)Nc2ccccc2S3)c2cc(Cl)ccc21 | 91.3%
S=C(NCCc1ccccc1)Nc1ccc(OCc2nc3ccccc3[nH]2)cc1 | 100%
COc1ccc(-c2nc(SC(C)C)nc(NCCc3c[nH]c4ccccc34)c2C#N)cc1 | 87.7%

SMILES | growth
S=C(Nc1ccccc1)Nc1ccc(OCc2nc3ccccc3[nH]2)cc1 | 63.6%
CC1(C)CC[C@]2(C(=O)Nc3ccc(Br)cc3)CC[C@]3(C)C(=CCC4[C@@]5(C)C[C@@H](O)[C@H](O)[C@@](C)(CO)C5CC[C@]43C)C2C1 (stereo partly drawn) | 54.5%
CC12CC[C@@H]3[C@]4(C)COC(c5c(F)cccc5F)O[C@@H]4CC[C@@]3(C)[C@@H]1CC(C1=CCOC1=O)O2 (stereo partly drawn) | 79.9%
Cc1ccc(Cc2cnc(NC(=O)c3ccc(/C=C4\SC(=S)N(C)C4=O)cc3)s2)cc1 | 35.9%
CC(=O)Nc1ccc(-n2cnc3cc(-c4ccc(O)cc4)ccc32)cc1C(F)(F)F | 41.1%
Cn1cc(NC(=O)c2cc(NC(=O)c3ccc(/C=C/c4ccccc4)cc3)cn2C)cc1C(=O)NCCCN1CCOCC1 | 69.9%
CN(C)CCCNC(=O)c1cc(NC(=O)c2cc(NC(=O)c3ccc(/C=C/c4ccccc4)cc3)cn2C)cn1C | 73.4%
CC(=O)OC[C@@]1(C)C2CC[C@]3(C)C(CC=C4C5CC(C)(C)CC[C@]5(C(=O)Nc5ccc(Br)cc5)CC[C@]43C)[C@@]2(C)C[C@@H](OC(C)=O)[C@@H]1OC(C)=O (stereo partly drawn) | 67.9%
COc1ccc(NC(=O)Cn2c(O)c(N=Nc3ccc(S(N)(=O)=O)cc3)c3ccccc32)cc1 | 34.4%
S=C(Nc1ccc(OCc2nc3ccccc3[nH]2)cc1)NC1CCCCC1 | 106%
Cc1ccc(NC(=O)[C@]23CCC(C)(C)CC2C2=CCC4[C@@]5(C)C[C@@H](O)[C@H](O)[C@@](C)(CO)C5CC[C@@]4(C)[C@]2(C)CC3)cc1 (stereo partly drawn) | 69.3%
O=S(=O)(Nc1cccc(-n2cnc3cc(-c4ccc(O)cc4)ccc32)c1)C1CC1 | 55.3%
Cn1cc(-c2nnc(N)nc2-c2c[nH]c3ccccc23)c2cccnc21 | 69.9%
CN(C)c1ccnc(CNCCSC2(c3ccc(C(F)(F)F)cc3)c3ccccc3CCc3ccccc32)c1 | 8.82% (active)
CC1=C(C(=O)OC(C)C)C(c2cccc(O)c2)NC(=S)N1 (stereo not drawn) | 103%
N/N=C(\N)c1c(N)nc(=S)[nH]c1-c1ccc(Cl)cc1Cl | 106%
COc1ccc2[nH]cc(-c3nnc(N)nc3-c3c[nH]c4ncc(Br)cc34)c2c1 | 81.3%
COc1cc(C2CC(c3cc(OC)c(OC)c(OC)c3)=NN2c2ccccc2)ccc1OCc1ccc(C)cc1 (stereo not drawn) | 102%
O=C(N/N=C/c1ccc(-c2ccc(O)cc2)o1)c1[nH]c2ccc(Br)cc2c1-c1ccccc1 | 17.4%
